Assay results: ChEMBL document CHEMBL3988442, “University of Dundee, Small-Polar-MMV Screening Library” (2021)
Screen size: about 48,000 compounds; about 13,000 (27%) showed an effect of 50% or more. The list shows a part of the results.

These compounds were tested on Wolbachia pipientis (assay: Anti-Wolbachia Cell-Based Screen). Conditions: 5 µM.
Format: functional
Parameters: scale not given: in the data most compounds retested in dose-response had high values

Compound | Percent Effect
CC(=O)Nc1nc(C(=O)NCCOc2cccc(F)c2)cs1 | 5.348%
COc1cccc(OCC2CCCN(C(=O)c3ccc(N)nc3)C2)c1 (configuration not stated) | -26.62%
C[C@H](NC(=O)Cc1csc(-c2cccc(Cl)c2)n1)C(=O)O | 100.7%
O=C(CCn1cnnn1)N1CCCC(CO)(CCc2ccccc2)C1 (configuration not stated) | -14.03%
CCc1nc(C2CCCN2C(=O)c2ncoc2CC)no1 (configuration not stated) | 6.406%
CCOc1ccc(CC(CNC(=O)c2ccc(C)o2)C(N)=O)cc1 (configuration not stated) | -14.58%
Fc1ccccc1CN1CCCC2(CCN(c3ncccn3)CC2)C1.O=C(O)C(F)(F)F | 3.614%
Cc1ccc(C(=O)N2CCO[C@H]3[C@@H](OCc4ccccn4)CC[C@@H]32)o1.O=C(O)C(F)(F)F | -5.404%
N#Cc1cc(NC(=O)c2ccccn2)ccc1N1CCC(O)CC1 | -12.43%
Cc1nn(C)c(C)c1C1CCCN1Cc1nc(-c2ccco2)no1 (configuration not stated) | 17.11%
Cc1ccccc1OCCCC(=O)NCc1ccnc(O)c1 | 0.1065%
CN(Cc1cnn(C)c1)S(=O)(=O)N1CCCCC1 | -3.727%
CCOC(C)C(=O)NS(=O)(=O)c1cccc2cc(C)cnc12 (configuration not stated) | 6.301%
Cc1ccccc1C(C)(C)CNC(=O)CN(C)c1cnccn1 | 6.052%
CCOC(=O)NCCC(=O)NCc1ccc(Oc2cccc(F)c2)nc1 | 3.713%
O=C(C1CCSCC1)N1CCC2(CC1)COC(COCC1CC1)C2 (configuration not stated) | 0.4038%
c1ccc2oc(N3CCC(c4nncn4C4CC4)CC3)nc2c1 | -9.735%
COc1ccccc1[S+]([O-])CC(=O)NCc1cc(F)cc(F)c1 (configuration not stated) | -8.178%
CCn1ccnc1CN1CCCC1c1c(C)nn(C)c1OC (configuration not stated) | -25.16%
Cn1cnnc1S(=O)(=O)C1CCN(S(=O)(=O)c2ccc(F)c(Cl)c2)CC1 | -4.538%
CN(C)C(=O)CCN1CC(c2ccccc2)(c2ccccc2)CCC1=O | -7.363%
Cc1n[nH]c(C(=O)N2CCCC(C)CC2)c1Br (configuration not stated) | 10.78%

Compound | Percent Effect
CCSCc1ccnc(NC(=O)C2CCCO2)c1 (configuration not stated) | 2.987%
O=C1NCCN2CCN(Cc3ccc(Cl)c(Cl)c3)CC12 (configuration not stated) | -5.038%
CCn1ncc2c1CN(C(=O)Cc1ccccn1)CC2COC.O=C(O)C(F)(F)F.O=C(O)C(F)(F)F (configuration not stated) | -10.79%
Nc1ncncc1-c1noc([C@@H]2CCCN2Cc2cccnc2)n1 | -7.414%
CN1CCN(C(=O)c2cccs2)Cc2ccccc21 | -12.17%
O=C(CCN1CCSCC1c1ccccc1)N1CCOCC1 (configuration not stated) | 2.279%
N#CC1COCCN1C(=O)c1ccc2[nH]cnc2c1 (configuration not stated) | 108.9%
CCNS(=O)(=O)C1CCN(C(=O)c2ccc(F)cc2)C1 (configuration not stated) | 4.07%
O=S(=O)(NCc1cccnc1OC1CCCC1)N1CCOCC1 | -7.047%
COc1c(C)cc(S(=O)(=O)NCC2CNCCOC2)cc1C (configuration not stated) | -7.949%
Cc1nccn1-c1cc(CNC(=O)N2CCSCC2)ccn1 | -3.633%
CCN(Cc1ccncc1)c1cc(C2CCN2C(C)=O)nc(C)n1 (configuration not stated) | 128.1%
Cc1cccc(C(=O)NCc2ccccc2)n1 | 112.9%
Cc1nonc1CN1CC[C@@](O)(C2CCOCC2)[C@H](C)C1 | -5.747%
c1cc(C2CCN(c3cnccn3)CC2)ccn1 | 108.9%
CC(=O)c1cnc(NCCCN2CCOCC2)nc1C | 89.28%
Cn1nc(C2CCN(C(=O)c3cnccn3)C2)cc1CCO (configuration not stated) | 76.91%
Cc1cc(C)n2c(CCCNS(=O)(=O)c3cccs3)nnc2n1 | 99.96%
CC(C)c1ccc(CN2CCC(CNS(=O)(=O)C3CC3)C2)cc1 (configuration not stated) | -21.58%
COc1nn(C)c2c1CCCN(C(=O)c1cccc3cccnc13)C2.O=C(O)C(F)(F)F | 97.34%
CC(C)C1CN(c2ncc(F)cn2)CCC(=O)N1Cc1ccc(F)cc1 (configuration not stated) | 23.16%
CCS(=O)(=O)CC(C)N(C)C(=O)NCCc1cccc(F)c1F (configuration not stated) | -8.987%

Compound | Percent Effect
O=C(NCCn1cccc1)C1CCCOC1 (configuration not stated) | 1.95%
O=C1NCc2ccccc2CC12CCN(Cc1c(F)cccc1Cl)C2 (configuration not stated) | 159.3%
CC(C)c1nccc(C2CC(=O)Nc3n[nH]c(C4CCC4)c32)n1 (configuration not stated) | 111.7%
COC(=O)c1cccc(S(=O)(=O)NC(=O)COC2CCCCC2)c1 | 108.7%
CC1CCN(S(=O)(=O)N2Cc3ccccc3C[C@H]2C(N)=O)CC1 | 91.1%
Cc1cc(C(=O)N2CCCC(n3cncn3)C2)c(C)n1C1CC1 (configuration not stated) | 0.2394%
CCSC(C)C(=O)N1CCC(c2nn(C)c(=O)n2-c2ccccc2)CC1 (configuration not stated) | -5.623%
CC(C)c1nc(C2CCCN2CC(=O)N2CCc3ccccc32)no1 (configuration not stated) | 8.047%
Cc1oc(NC(=O)C(C)N2CCN(C(=O)C3CC3)CC2)c(C#N)c1C (configuration not stated) | 9.3%
CCOC(=O)C(C)NC(=O)CCc1ccc(F)cc1 (configuration not stated) | 2.833%
Cn1ncnc1-c1ccnc(NCCCc2ccncc2)n1 | -3.782%
CC(Sc1nc(N)cc(N)n1)c1nc(C(C)(C)C)no1 (configuration not stated) | 6.059%
COCCN1CCC(CN(C)c2nc3c(s2)c(C)nn3C)CC1 | 20.85%
CCC(CO)N(Cc1ccccn1)C(=O)c1ccc2c(c1)CCO2 (configuration not stated) | 6.403%
CCNC(=O)c1nc2c(s1)CCCN2S(C)(=O)=O | -29.83%
Cc1nc(-c2cccs2)ccc1C(=O)N1CCN(CC(C)O)CC1 (configuration not stated) | 6.494%
CN(CCc1ccncc1)c1cnn(C)c(=O)c1Br | 103%
Cc1cnn(CC(=O)N2CCC3(CCC(=O)N(CC(C)O)C3)CC2)c1 (configuration not stated) | -3.932%
O=C(c1cccnc1)N1CCc2onc(CN3CCCC3)c2C1 | -1.696%
Cc1nc(CNC(=O)[C@@H]2CCCN2C(=O)OC(C)(C)C)cs1 | -12.19%
NC(=O)CSCC(=O)N1CCc2cc(Cl)cc(Cl)c2C1 | -10.26%
COCCCN(Cc1cnc(-c2ccccn2)nc1)C1CCN(C)CC1 | 120.4%

Compound | Percent Effect
CCc1nc(CN(C)C(=O)c2cc(NC(C)=O)ccc2Cl)no1 | -10.82%
Cc1cc(C(=O)N2CCc3ncc(CN4CCCC4)n3CC2)no1.O=C(O)C(F)(F)F | -20%
CNC(=O)CN1CCC(c2cc(OC)cc(OC)c2)C1 (configuration not stated) | 8.564%
Cc1cc(C2CCCN(C(=O)CN3CCN(C)CC3)C2)n[nH]1 (configuration not stated) | 0.3099%
c1ccc(CCCN2CC[C@H](c3nnc(-c4ccccc4)o3)C2)cc1 | -1.621%
Cl.O=C(NCc1ccc(Cl)cc1)N1CCN(CC(O)C2CC2)CC1 (configuration not stated) | 116%
COCCOc1ccc(Cl)c(C(=O)N2CCN(CCO)CC2)n1 | 97.38%
CCc1nc(C)sc1CN1CCc2[nH]nc(-c3ccc(F)c(F)c3)c2C1 | 80.67%
Cc1ccccc1OCC(O)C(=O)N1CCC2(CC1)CN(C)C(=O)O2 (configuration not stated) | -0.4396%
O=C(NCCc1ccccn1)NC1CCN(c2ccccc2)C1=O (configuration not stated) | 10.23%
O=C(O)C(F)(F)F.O=C(O)C(F)(F)F.O=C(O)C(F)(F)F.c1cncc(CN2CCC3(CC2)CC(c2cccnc2)CO3)c1 (configuration not stated) | 108.2%
CN1CCC(CNC(=O)Cc2ccc(N(C)C)cc2)CC1 | -0.2873%
COc1ccc(F)c(CNC2CCCc3nc(N(C)C)ncc32)c1 (configuration not stated) | 96.62%
COc1cccc(COCC(=O)NC2CCN(CC(N)=O)CC2)c1 | 5.2%
CC1(CNS(=O)(=O)c2cccc(C(=O)N3CCSCC3)c2)COC1 | 5.198%
COCCN(Cc1ccco1)Cc1nc(-c2ccccc2)no1 | 2.564%
O=C(c1ccsc1)N1CC(C(=O)N2CCOCC2)C2(CCOCC2)C1 (configuration not stated) | -0.6494%
COc1cccc(S(=O)(=O)NC(=O)CC2CCCC2)c1 | 9.946%
CC(C)(C)OC(=O)NC(C)(C)c1noc(CN2CCCCC2)n1 | 1.243%
Cc1ccc(Cc2cnc(NC(=O)C3CNC(=O)N3)s2)cc1F (configuration not stated) | 1.212%
CNC(=O)CCOC(=O)c1cccc(-n2ccc(C(F)(F)F)n2)c1 | -14.03%
CC(C)N1CCO[C@@H]2CN(C(=O)NCc3ccccc3)CC[C@@H]2C1.O=C(O)C(F)(F)F | 99.72%

Compound | Percent Effect
CCN(Cc1nccs1)Cc1cc(Cl)ccc1OC | -0.3926%
Cc1ccc(NCCNC(=O)C2Cc3cc(C)c(C)cc3O2)nn1 (configuration not stated) | -19.52%
CN(Cc1ccoc1)C(=O)C1CCN(C(=O)C2CCCC2)CC1 | -1.17%
COc1ccc(CNC(=O)N2CCN(CC(O)C3CC3)CC2)cc1.Cl (configuration not stated) | 99.74%
COc1ccc2c(c1)nc1n2[C@@H](CN(C2CCC2)C2CCC2)COC1 | -7.437%
Cc1cc(C(=O)NCC(F)(F)F)c2c(C3CCNCC3)noc2n1 | 137.6%
Cc1cc(C)n(C2CCCN(C(=O)c3cn4cccnc4n3)C2)n1 (configuration not stated) | 140.9%
Cc1ccoc1C(=O)N1CCCN(Cc2cnn(C)c2)CC1 | 85.33%
Cc1ccc(-n2nnnc2SCN2CCCCC2=O)cc1C | -13.91%
CCOc1ccccc1C(C(=O)O)N(C)Cc1nc(C)c[nH]1 (configuration not stated) | 110.9%
COc1c(CNCCNC(=O)c2ccc(C)cc2)c(C)nn1C | -13.57%
Cl.Cl.O[C@@H]1C[C@@](CNCc2cccc(Cl)c2)(COc2cnccn2)C[C@@H]1O | -20.67%
Cc1ncsc1-c1nnc(C2CCN(Cc3ccccc3Cl)CC2)o1 | 122.3%
CNc1cc(C2CCCN2C(=O)CCc2ccccc2F)ccn1 (configuration not stated) | 87.66%
CCOc1ccc(CC(=O)N2C[C@H](C3CC3)[C@@H](N)C2)cc1 | 13.07%
CCc1nccn1C1CCCN(C(=O)c2csc(C3CC3)n2)C1 (configuration not stated) | 96.06%
COC(=O)N1CCCCC1C(=O)N1CCN(c2cccnc2)CC1 (configuration not stated) | -31.63%
O=C1NCCCc2[nH]c(-c3nc(C4CC4)no3)nc21 | -6.286%
Cc1cc(C)n(CC2CCCN2C(=O)c2c[nH]c(=O)c(Cl)c2)n1 (configuration not stated) | 130%
